Experimental findings from PubChem BioAssay are described below.

Each structure is given as a SMILES string. Calls of active or inactive are those of the source.

A short description of test [1]: binders of probe aFSTL3 on microarray, primary screen, stem cell growth factor project, biochemical, small-molecule microarray, fluorescence 635/667 (AID 1064).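 Note: measures binding of the biotinylated anti-FSTL3 antibody to printed compounds.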 Conditions: higher = more signal.
Test [2] can be described thus: binders from COS7 lysate, DM2A8 probe, primary screen, torsin A project, cell lysate, small-molecule microarray, fluorescence 635/667 (AID 1065). The following applies: higher = more signal, COS7 lysate expressing mutant human TOR1A.
Test [3] can be described thus: binders of probe aFGF2 on microarray, primary screen, stem cell growth factor project, biochemical, small-molecule microarray, fluorescence 635/667 (AID 1067).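 Note: measures binding of biotinylated aFGF2 protein to printed compounds on slides; z-score merges feature fluorescence and signal-to-noise across triplicate slides.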 The following applies: higher = more signal.
A short description of test [4]: binders of probe aFGF10 on microarray, primary screen, stem cell growth factor project, biochemical, small-molecule microarray, fluorescence 635/667 (AID 1071).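 Note: score merges 667 nm spot intensity and signal to noise from triplicate slides.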 Conditions: higher = more signal.
Test [5] deals with Neurogenic locus notch homolog protein 2 (Homo sapiens) (UniProt Q04721). In words: Notch2 binders on small-molecule microarrays, primary screen, biochemical, small-molecule microarray, 635 nm fluorescence, stem cell growth factors (AID 1073). Conditions: Notch2 binding, higher = more signal.
Sequence of Neurogenic locus notch homolog protein 2 (Homo sapiens) (Q04721 whole entry, looked up, canonical isoform): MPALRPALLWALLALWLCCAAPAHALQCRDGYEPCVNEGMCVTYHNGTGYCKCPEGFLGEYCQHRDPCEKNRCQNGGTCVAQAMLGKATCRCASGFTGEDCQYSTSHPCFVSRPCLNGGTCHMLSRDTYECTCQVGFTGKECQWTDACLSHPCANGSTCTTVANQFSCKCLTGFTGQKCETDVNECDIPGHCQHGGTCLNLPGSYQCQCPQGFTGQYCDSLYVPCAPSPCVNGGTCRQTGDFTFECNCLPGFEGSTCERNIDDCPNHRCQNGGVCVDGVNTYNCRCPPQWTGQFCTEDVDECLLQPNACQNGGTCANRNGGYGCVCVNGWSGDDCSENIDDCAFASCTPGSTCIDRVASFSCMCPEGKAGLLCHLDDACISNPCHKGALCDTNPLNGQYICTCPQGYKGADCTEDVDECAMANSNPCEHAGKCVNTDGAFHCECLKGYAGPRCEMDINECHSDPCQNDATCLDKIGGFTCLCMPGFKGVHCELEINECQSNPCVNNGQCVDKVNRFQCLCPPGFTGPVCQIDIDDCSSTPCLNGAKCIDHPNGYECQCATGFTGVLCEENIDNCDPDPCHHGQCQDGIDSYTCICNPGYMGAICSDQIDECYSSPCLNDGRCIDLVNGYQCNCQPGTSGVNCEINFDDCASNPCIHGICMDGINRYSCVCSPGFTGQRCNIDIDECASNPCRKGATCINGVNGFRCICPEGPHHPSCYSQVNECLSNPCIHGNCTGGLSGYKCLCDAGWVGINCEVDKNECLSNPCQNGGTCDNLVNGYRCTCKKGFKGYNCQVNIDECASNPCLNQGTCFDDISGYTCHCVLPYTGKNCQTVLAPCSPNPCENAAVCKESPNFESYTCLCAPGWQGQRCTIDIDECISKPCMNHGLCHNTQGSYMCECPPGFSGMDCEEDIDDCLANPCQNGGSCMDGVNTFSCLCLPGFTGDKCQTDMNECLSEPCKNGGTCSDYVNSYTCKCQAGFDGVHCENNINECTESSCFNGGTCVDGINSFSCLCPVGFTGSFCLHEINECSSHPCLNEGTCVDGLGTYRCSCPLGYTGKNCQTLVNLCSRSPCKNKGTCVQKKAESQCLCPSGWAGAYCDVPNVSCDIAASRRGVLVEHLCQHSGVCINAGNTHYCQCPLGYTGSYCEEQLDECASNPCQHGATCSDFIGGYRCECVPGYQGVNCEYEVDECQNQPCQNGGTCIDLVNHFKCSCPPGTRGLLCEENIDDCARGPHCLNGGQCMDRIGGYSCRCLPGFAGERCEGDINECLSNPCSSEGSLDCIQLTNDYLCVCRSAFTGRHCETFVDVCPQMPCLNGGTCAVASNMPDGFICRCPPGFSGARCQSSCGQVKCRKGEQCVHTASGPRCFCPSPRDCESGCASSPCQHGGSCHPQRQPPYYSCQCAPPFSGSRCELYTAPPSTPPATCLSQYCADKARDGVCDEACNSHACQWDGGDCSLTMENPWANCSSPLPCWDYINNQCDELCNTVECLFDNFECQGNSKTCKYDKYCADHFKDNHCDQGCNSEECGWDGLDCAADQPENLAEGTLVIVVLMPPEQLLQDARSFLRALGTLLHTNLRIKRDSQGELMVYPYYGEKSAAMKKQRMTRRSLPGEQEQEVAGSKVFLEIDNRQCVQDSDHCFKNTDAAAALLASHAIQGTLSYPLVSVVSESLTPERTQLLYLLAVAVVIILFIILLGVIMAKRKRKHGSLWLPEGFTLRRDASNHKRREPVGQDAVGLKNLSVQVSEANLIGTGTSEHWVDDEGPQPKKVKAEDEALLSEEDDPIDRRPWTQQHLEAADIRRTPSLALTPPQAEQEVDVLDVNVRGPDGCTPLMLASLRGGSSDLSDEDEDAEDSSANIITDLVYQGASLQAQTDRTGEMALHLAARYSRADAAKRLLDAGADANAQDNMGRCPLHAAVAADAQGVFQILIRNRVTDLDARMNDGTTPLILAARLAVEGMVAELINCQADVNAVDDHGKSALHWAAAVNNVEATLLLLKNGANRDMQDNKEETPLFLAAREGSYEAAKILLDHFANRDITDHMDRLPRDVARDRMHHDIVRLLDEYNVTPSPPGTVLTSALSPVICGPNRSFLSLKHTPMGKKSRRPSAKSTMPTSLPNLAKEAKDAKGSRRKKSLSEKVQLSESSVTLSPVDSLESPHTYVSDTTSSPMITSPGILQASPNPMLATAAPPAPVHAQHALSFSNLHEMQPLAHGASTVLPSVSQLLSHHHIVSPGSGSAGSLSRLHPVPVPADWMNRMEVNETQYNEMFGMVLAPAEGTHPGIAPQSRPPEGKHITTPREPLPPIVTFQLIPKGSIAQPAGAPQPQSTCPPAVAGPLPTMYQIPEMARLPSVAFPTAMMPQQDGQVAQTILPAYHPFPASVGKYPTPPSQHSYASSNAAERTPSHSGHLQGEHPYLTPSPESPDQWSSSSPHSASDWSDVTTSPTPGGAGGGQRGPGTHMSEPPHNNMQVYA
For test [6], the target named is Pro-neuregulin-1, membrane-bound isoform (Homo sapiens) (UniProt Q02297). As to the kind of experiment: NRG1 binders on small-molecule microarrays, primary screen, psychiatric disease protein project, biochemical, small-molecule microarray, fluorescence 635/667 (AID 1075).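 Note: score combines 667 nm spot fluorescence with signal to noise.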 Conditions: NRG1 binding, 635 nm fluorescence, higher = more signal.
Test [7] has as its system Neuregulin-1 EGF-like domain. As to the kind of experiment: binders of neuregulin-1 EGF-like domain, primary screen, biochemical, small-molecule microarray, 635 nm fluorescence (AID 1081).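 Note: binding of the protein to compounds printed on small-molecule microarray slides.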 Conditions: small-molecule microarray binding, higher = more signal.
Test [8] can be described thus: FRG1 promoter luciferase signal modulators, primary screen, FRG1 inhibition for FSHD, cell-based, C2C12 myotubes, firefly/Renilla luciferase, luminescence (AID 1084). Conditions: higher = more signal, called active from +8 up or from −8 down.
Test [9] can be described thus: binders of probe aFST on microarray, primary screen, stem cell growth factor project, biochemical, small-molecule microarray, fluorescence 635/667 (AID 1086).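 Note: score merges 667 nm fluorescence with signal-to-noise of each printed compound spot.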 The following applies: higher = more signal.
A short description of test [10]: binders of probe aHhip on microarray, primary screen, stem cell growth factor project, biochemical, small-molecule microarray, fluorescence 635/667 (AID 1087).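 Note: score merges spot fluorescence at 667nm with spot signal to noise ratio.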 The following applies: higher = more signal.
The subject of test [11] is PRMT1 (protein arginine N-methyltransferase 1). In words: PRMT1 binders on small-molecule microarrays, primary screen, biochemical, small-molecule microarray, 635 nm fluorescence (AID 1088).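 Note: binding of Prmt1 protein to compounds spotted on small-molecule microarray slides.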 The following applies: small-molecule microarray binding, higher = more signal.
Test [12] is described as follows: yeast growth modulation, basal conditions, primary screen, YJM789 clinical isolate, OD600, 24 h (AID 1089).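 Note: growth of clinical yeast isolate S. cerevisiae YJM 789 seeded 1000 cells per well; test concentration not given here.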 The following applies: S. cerevisiae YJM789 growth, higher = more signal, called active from +8 up or from −8 down.
The nature of test [13]: fission yeast growth modulation, primary screen, strain 972, OD600, 24 h, no modulator (AID 1090).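 Note: basal condition with compound alone and no growth modifier present; test concentration not given here.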 Conditions: S. pombe 972 growth, higher = more signal, called active from +8 up or from −8 down.
Test [14] is described as follows: S. cerevisiae growth modulation with rapamycin, primary screen, strain BY4716, OD600, 96 h (AID 1091). Note: test concentration not given here. The following applies: higher = more signal, called active from +8 up or from −8 down.
Test [15] has as its target Torsin-1A-interacting protein 2 (Homo sapiens) (UniProt Q8NFQ8). As to the kind of experiment: LULL1 binders on small-molecule microarray, primary screen, cell lysate, human LULL1 lysate, 635/667 nm fluorescence (AID 1092).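 Note: probe is lysate of COS7 cells overexpressing human LULL1; score merges per-feature 667 nm fluorescence with signal-to-noise.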 Conditions: hLULL1 lysate binding, 635 nm fluorescence, higher = more signal.
Test [16] can be described thus: E. coli growth modulation, two-sided OD650, primary screen, E. coli filamentation project, strain DRC41, 24 h (AID 1093).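 Note: MC1000 strain lacking acrAB efflux and sulA so SOS filamentation is blocked; test concentration not given here.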 Conditions: OD650, 24 h, higher = more signal, called active from +8 up or from −8 down.
The nature of test [17]: small-molecule microarray binders of probe aLefty2, primary screen, biochemical, biotinylated probe, 635/667 nm fluorescence (AID 1094).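 Note: score merges spot fluorescence near 667 nm with spot signal-to-noise ratio.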 Conditions: higher = more signal.
For test [18], the system named is Noggin (protein binding on small-molecule microarray). In words: Noggin binders on small-molecule microarray, primary screen, biochemical, 635/667 nm fluorescence (AID 1095).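 Note: score merges 667 nm feature fluorescence with signal to noise over triplicate slides.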 Conditions: 635 nm fluorescence, higher = more signal.
The target in test [19] is Neurogenic locus notch homolog protein 3 (Homo sapiens) (UniProt Q9UM47). As to the kind of experiment: NOTCH3 binders on small-molecule microarray, primary screen, biochemical, 635/667 nm fluorescence (AID 1096). Conditions: NOTCH3 binding, 635 nm fluorescence, higher = more signal.
Sequence of Neurogenic locus notch homolog protein 3 (Homo sapiens) (Q9UM47 whole entry, looked up): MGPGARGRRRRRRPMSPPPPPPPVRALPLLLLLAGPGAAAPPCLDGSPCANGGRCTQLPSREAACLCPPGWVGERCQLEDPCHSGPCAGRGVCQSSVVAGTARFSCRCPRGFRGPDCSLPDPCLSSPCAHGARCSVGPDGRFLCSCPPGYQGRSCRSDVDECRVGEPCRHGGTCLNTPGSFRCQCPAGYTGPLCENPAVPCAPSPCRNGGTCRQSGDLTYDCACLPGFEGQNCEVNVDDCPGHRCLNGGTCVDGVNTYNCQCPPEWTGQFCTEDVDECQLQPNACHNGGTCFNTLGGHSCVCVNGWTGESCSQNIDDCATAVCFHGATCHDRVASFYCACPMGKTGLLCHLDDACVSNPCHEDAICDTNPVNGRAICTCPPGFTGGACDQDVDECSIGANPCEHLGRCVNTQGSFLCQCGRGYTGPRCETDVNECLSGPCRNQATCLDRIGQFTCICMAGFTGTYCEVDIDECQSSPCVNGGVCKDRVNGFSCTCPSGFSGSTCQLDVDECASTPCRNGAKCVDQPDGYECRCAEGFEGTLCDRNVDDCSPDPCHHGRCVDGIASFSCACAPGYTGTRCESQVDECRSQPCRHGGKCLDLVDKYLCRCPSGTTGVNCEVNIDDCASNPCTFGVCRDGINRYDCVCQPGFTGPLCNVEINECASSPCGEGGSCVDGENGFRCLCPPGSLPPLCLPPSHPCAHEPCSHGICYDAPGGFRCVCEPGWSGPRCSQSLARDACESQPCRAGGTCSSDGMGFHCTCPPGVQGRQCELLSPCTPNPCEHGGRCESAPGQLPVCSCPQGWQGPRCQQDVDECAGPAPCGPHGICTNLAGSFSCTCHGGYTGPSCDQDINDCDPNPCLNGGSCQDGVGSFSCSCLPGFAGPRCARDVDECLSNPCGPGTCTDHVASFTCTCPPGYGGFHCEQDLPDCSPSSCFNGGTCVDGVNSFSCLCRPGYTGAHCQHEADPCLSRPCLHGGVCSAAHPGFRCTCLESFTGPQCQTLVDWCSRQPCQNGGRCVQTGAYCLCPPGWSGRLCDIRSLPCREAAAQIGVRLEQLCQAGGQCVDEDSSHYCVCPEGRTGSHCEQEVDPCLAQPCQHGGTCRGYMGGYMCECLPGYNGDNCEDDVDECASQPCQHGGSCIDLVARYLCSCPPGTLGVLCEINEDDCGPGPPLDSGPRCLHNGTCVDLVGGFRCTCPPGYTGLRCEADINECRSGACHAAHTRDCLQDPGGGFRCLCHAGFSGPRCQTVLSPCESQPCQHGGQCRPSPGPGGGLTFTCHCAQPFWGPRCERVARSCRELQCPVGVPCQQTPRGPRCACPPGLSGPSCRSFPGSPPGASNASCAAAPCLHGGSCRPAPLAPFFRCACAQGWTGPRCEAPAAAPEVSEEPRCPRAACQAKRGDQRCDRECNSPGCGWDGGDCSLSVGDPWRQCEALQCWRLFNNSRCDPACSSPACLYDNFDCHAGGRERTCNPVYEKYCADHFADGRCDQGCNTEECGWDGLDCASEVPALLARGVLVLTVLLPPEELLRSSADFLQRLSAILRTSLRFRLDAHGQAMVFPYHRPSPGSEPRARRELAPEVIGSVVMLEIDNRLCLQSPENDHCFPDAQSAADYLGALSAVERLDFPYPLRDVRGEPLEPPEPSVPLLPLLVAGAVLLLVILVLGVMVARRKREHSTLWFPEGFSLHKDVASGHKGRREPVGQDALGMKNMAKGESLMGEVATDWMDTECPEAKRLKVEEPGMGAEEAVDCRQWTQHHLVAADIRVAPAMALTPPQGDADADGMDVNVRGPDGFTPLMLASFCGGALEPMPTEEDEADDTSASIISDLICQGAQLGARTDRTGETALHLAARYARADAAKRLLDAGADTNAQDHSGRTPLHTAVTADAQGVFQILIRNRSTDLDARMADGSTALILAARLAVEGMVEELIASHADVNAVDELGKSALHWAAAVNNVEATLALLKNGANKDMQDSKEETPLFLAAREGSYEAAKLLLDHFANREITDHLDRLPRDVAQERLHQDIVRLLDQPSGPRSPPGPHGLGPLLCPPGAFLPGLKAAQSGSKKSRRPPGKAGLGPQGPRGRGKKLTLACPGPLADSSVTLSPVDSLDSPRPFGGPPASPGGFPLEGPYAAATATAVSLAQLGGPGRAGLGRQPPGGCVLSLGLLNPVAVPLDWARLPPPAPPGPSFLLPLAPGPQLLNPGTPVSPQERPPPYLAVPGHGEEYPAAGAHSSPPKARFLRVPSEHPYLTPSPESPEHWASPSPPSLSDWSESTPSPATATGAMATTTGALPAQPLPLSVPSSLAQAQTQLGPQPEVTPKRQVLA
Test [20] can be described thus: small-molecule microarray binders of probe aEGFR, primary screen, biochemical, biotinylated probe, 635/667 nm fluorescence (AID 1097).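 Note: probe is a biotinylated anti-EGFR antibody binding compounds printed on slides; score combines fluorescence near 667 nm and signal to noise of each spot.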 Conditions: higher = more signal.

As to `CCOC(=O)C[C@H]1[C@H](OC(=O)c2ccccc2-c2ccccc2)[C@@H](NC(=O)c2ccc3ccccc3c2)c2cc(OCCCO)ccc2N1C(=O)Cc1ccc(OC)cc1`, the composite z-score in test [1] was 0.225; in test [2], 0.0793; in [3], -0.118; in test [4], 0.162; in test [5], -0.105; in test [6], 0.0671. The composite z-score in [7] was -0.58; in test [9] it was 0.206; in [10], -0.0645; in test [11], -0.793; in test [15] it was 0.276; in [17] it was -0.281. Besides, the composite z-score in test [18] was -0.206; in test [19], -0.626; in test [20], 0.0004. The z-score in test [8] is 1.11 (inactive); in test [12], -0.97 (inactive); in test [13], -0.446 (inactive); in [14], -0.248 (inactive); in test [16], -0.904 (inactive).
Turning to `CC(C)C(=C=CC[C@H](O)c1ccccc1OCCO)C[C@H](O)c1cc(Cl)cc(Cl)c1O`, the composite z-score in test [1] is -0.435; in test [2], 0.807; in test [3], -0.0266; in test [4], 0.742; in test [5] it was 0.648; in test [6] it was 1.6. In addition, the composite z-score in test [7] is 0.889; in test [9], 0.454; in test [10] it was 0.0505; in [11], 1.55; in [15], 2.71; in test [17], -0.226. The composite z-score in test [18] was 0.811; in test [19], 1.03; in [20], 0.0284. Moreover, the z-score in test [8] is -0.926 (inactive); in [12], -0.088 (inactive); in test [13], -2.34 (inactive); in test [14], -0.16 (inactive); in [16] it was -0.0708 (inactive).
Take `CCOC(=O)C1=CCC(c2cc3ccccc3[nH]2)N(CCN2CC(C(=O)OCC)=CCC2c2cc3ccccc3[nH]2)C1` (stereo not given): the composite z-score in test [1] is -0.0107; in test [2], -0.75; in test [3], -0.0216; in test [4], 0.433; in test [5] it was 1.06; in test [6] it was 1.82. Also, the composite z-score is 1.32 in test [7]; 0.74 in [9]; -0.361 in test [10]; 1.4 in [11]; 3.38 in test [15]; 0.0094 in test [17]. The composite z-score was 0.38 in test [18], 0.862 in test [19] and -0.0084 in [20]. For the same compound, the z-score was 2.57 (inactive) in test [8]; -1.61 (inactive) in test [12]; 0.97 (inactive) in test [13]; -0.34 (inactive) in [14]; 0.053 (inactive) in [16].
Consider `CCCCCC1=C2CNC(Cc3ccccc3)(C(=O)OC)C=C2C(C)C1=O` (stereo not given), for which the composite z-score in test [1] is 1.16; in test [2] it was 0.249; in [3] it was -0.0593; in test [4], 0.279; in test [5] it was 0.227; in test [6], 0.932. The composite z-score was 0.446 in [7]; 0.602 in [9]; 0.604 in test [10]; -0.488 in test [11]; 2.5 in [15]; 0.226 in test [17]. Besides, the figures for the composite z-score in test [18], in test [19] and in [20] were -1.49, -0.638 and -0.0632, respectively. Besides, the z-score in [8] is 1.53 (inactive); in test [12], 0.194 (inactive); in test [13] it was -0.331 (inactive); in [14], 1.2 (inactive); in [16], -0.791 (inactive).
As to `CO[C@H]1O[C@H](CO)[C@@H](OC(=O)Nc2ccc3c(c2)OCO3)[C@H](OC(=O)Nc2ccccc2-c2ccccc2)[C@H]1OC(=O)Nc1ccccc1-c1ccccc1`, the composite z-score is 0.22 in test [1]; 0.873 in test [2]; 0.007 in test [3]; 1.26 in test [4]; 1.44 in test [5]; 0.96 in [6]. The composite z-score in [7] is 1.18; in [9] it was 0.189; in test [10], 0.0749; in [11] it was 1.54; in test [15], 3.35; in [17] it was 0.0164. Besides, the values for the composite z-score in test [18], in test [19] and in test [20] were 0.546, 0.624 and 0.29, respectively. Also, the z-score is 0.124 (inactive) in [8]; 2.5 (inactive) in [12]; 2.11 (inactive) in test [13]; 2.28 (inactive) in test [14]; 0.566 (inactive) in test [16].
